# Screens (PubChem BioAssay)
# Shown is part of a subset that was picked to be rich in hits.
# p53ts 32C tox: kills p53ts cells at the permissive temperature. H1299-p53A138V at 32C, ATP luminescence viability, 24 h. Potency, µM (doses to about 46.1 µM), without a hit: at the highest dose activity change, negative = cytotoxicity, hits mostly cytotoxic. actives 0.93% (n = 130,000). AID 924;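 further: potency means the concentration at half of the fitted maximal effect; 0% = DMSO and -100% = full killing by reference compound; nearly all actives have a fitted effect of over 55% in size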
#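 Viability by ATPlite luminescence after 24 h compound treatment (up to 46 uM) at the permissive 32C. Cells are H1299 carrying p53 A138V. Scale runs from DMSO basal to 100 uM tamoxifen as full kill; AC50 from Hill fits.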
# Peg3 imprint: induces erasure of genomic imprints in mouse ES cells | mouse ES Peg3-LacZ reporter, beta-gal luminescence, 40 h | Potency, µM (top dose mostly 60.7 µM), without a hit: at the top dose activity change, positive = activation, actives largely listed as activators | actives 0.02% (n = 110,000); further: potency means the concentration at half of the fitted maximal effect
#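 Readout: BetaGlo luminescence (5 min, room temp) for LacZ from the normally silent maternal Peg3 allele in female Peg3LacZ-Neo ES cells. Cells 300/well, 40 h, 37C, 5% CO2. Data normalized per plate to negative controls.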
# IMPase cell inh: IMPase inhibition in cells | AID 901 | CHO-M1 cells, IP1 accumulation, HTRF TR-FRET ratio | inhibition (IP1 accumulation), % at 46.1 µM | P97697 | 120,000 tested, under 10 active; active means well fitted curve in the direction sought with a large enough effect in the signal ratio, not every such curve was filed as active; inconclusive means small, poorly fitted or top-dose-only effect, or a change in a side signal; inactive means no such curve, though single readings can be large or run the other way; the % refers to the signal ratio;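 further: cells stimulated with carbachol in lithium chloride buffer; plate controls were DMSO basal wells for no effect and reference inhibitor wells for full effect; higher means more IMPase inhibition seen as more IP1 and lower FRET ratio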
# Target sequence (P97697 whole entry, looked up): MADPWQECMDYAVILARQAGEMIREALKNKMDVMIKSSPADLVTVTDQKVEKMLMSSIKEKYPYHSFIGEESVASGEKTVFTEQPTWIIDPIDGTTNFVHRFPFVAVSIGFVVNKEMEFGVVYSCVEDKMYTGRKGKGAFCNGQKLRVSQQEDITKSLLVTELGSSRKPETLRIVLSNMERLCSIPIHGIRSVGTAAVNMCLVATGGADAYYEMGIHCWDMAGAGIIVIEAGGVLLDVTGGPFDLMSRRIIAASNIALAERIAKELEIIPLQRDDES
#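 In this qHTS, compounds (final up to 46 uM) act on CHO-M1 cells that are then activated through the M1 receptor with carbachol, in pH 7.4 buffer containing 50 mM LiCl, for 30 min. IP1 accumulation is quantified by the IP-One immunoassay.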
# IkB sig inh: suppresses IkB signaling in ABC-DLBCL reporter cells; ABC-DLBCL IkBa-CBG/CBR dual luciferase ratio, 4 h; response scale: scaled: untreated 0%, proteasome inhibitor 100%; Potency, µM (doses to about 57.1 µM), without a hit: at the top dose IkBa stabilization activation; actives 0.04% (n = 110,000); active means well fitted curve in the direction sought with a large enough effect in the signal ratio, not every such curve was filed as active; inconclusive means small, poorly fitted or top-dose-only effect, or a change in a side signal; the % refers to the signal ratio;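 further: potency means the concentration at half of the fitted maximal effect; the direction sought is a rising ratio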
#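 In this assay, an IκBα–CBG68 fusion accumulates when IKK-driven degradation is blocked; native CBR normalizes for cell number. OCI-Ly3 cells were treated 4 h with compound and doxycycline, then green and red light read after Chroma-Glo addition.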
# p53ts 39C kill: kills p53ts cells at the nonpermissive temperature; H1299-p53A138V viability at 39C, ATP luminescence, 24 h; Potency, µM (titrated, usually from 46.1 µM), for inactives: at the highest dose activity change, negative = cell killing, actives largely listed as cytotoxic; actives 1.5% (n = 130,000); further: potency means the concentration at half of the fitted maximal effect; on the % scale 0 is the no-effect control and ±100 the full control effect; nearly all actives have a fitted effect of over 55% in size
# Luciferase inh: firefly luciferase inhibition | actives 2.2% (n = 72,000) | purified firefly luciferase, luminescence, 8 min | Potency, µM (series often up to 57.1 µM), for the others: at the highest dose activity change, negative = inhibition, actives largely listed as inhibitors; further: potency means the concentration at half of the fitted maximal effect; on the % scale 0 is the no-effect control and ±100 the full control effect; nearly all actives have a fitted effect of over 40% in size
# Target sequence (P08659 whole entry, looked up): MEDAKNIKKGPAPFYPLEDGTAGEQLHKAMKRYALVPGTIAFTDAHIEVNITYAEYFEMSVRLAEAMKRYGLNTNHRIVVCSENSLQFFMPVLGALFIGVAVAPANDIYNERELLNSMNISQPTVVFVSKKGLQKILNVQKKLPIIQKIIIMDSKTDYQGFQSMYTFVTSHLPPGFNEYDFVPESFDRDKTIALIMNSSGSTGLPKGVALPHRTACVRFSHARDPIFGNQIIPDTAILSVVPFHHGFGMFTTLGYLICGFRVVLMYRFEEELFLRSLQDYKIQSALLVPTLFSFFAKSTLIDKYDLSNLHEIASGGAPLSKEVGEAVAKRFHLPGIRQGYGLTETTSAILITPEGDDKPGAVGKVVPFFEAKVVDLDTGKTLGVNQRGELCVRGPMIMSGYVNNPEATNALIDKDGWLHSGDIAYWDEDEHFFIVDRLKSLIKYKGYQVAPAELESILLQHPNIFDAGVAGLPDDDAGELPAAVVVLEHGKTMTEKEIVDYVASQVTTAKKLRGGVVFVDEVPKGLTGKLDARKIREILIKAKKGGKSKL
#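 Firefly luciferase (PKLight detection mix) with 10 uM ATP in pH 7.2 imidazole buffer (KCl, MgCl2, Tween 20, BSA). Compounds tested across a concentration series (qHTS). Luminescence read after 8 min at ambient temperature.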
# Starred values were filed as active, the others as inactive; u = inconclusive; x = no result shown; [ ] = another dose, or the depositor's remark. Unless noted, the call rests on the fitted dose curve; in most records, active means well fitted curve in the direction sought with a large enough effect; inconclusive means small, poorly fitted or top-dose-only effect, or another doubt; inactive means no such curve, though single readings can be large; an effect the other way counts as inactive or inconclusive.
SMILES,p53ts 32C tox,Peg3 imprint,IMPase cell inh,IkB sig inh,p53ts 39C kill,Luciferase inh
Cc1cccc(CNc2cc(-c3ccc(N(C)C)cc3)ncn2)c1,-5.8%,-15.4%,x,4.1%[11.4 µM],-19.7%,-11.7%[2.29 µM]
Cc1ccc(-n2nc(-c3ccc(N)cc3)cc2N)cc1,-5.5%,0.2%,2.0,2.4%,-14.1%,-0.7%
Cc1ccc(Nc2n[nH]c(C)c2[N+](=O)[O-])cc1C,-17.0%,x,5.3,x,7.0%,x
CCCCN(CC)S(=O)(=O)c1cccc2cccnc12,7.9%,-16.2%,x,-0.4%,-5.0%,-1.4%
CC(C)(C)c1ccc(C(=O)Nc2ccc(C(=O)OCc3cc(=O)n4ccsc4n3)cc2)cc1,15.8µM*,-9.1%[10.9 µM],x,u,15.8µM*,x
Fc1ccc(Nc2nc(-c3ccncc3)nc3ccccc23)cc1F,x,x,-3.4,x,3.6%,x
Cc1ccc2cc3cc(C(=O)N4CCCCC4C)oc3nc2c1 (stereo unspecified),12.6µM*,-25.0%,1.8,1.0%,u,12.6µM*
O=C1C(Cl)=C(NC2CCc3ccccc32)C(=O)c2ncccc21 (stereo unspecified),2.51µM*,-86.3%,x,x,6.31µM*,x
COc1ccc(N(CC(=O)N2CCN(c3cccc(OC)c3)CC2)S(=O)(=O)c2c(C)noc2C)cc1,-9.6%,-13.5%[10.9 µM],x,-2.7%,-15.4%,x
CC(=O)N1CC=CC1(CC(C)C)C(=O)O (stereo unspecified),9.6%,-4.1%,x,x,1.2%,x
COc1ccc(/C=C/C(=O)c2cccs2)cc1OC,12.6µM*,5.2%,-6.6,x,15.8µM*,x
COc1ccc(C(c2sc3ncnn3c2O)N2CCN(c3ccccc3F)CC2)cc1OC (stereo unspecified),-0.9%,-25.4%,5.0,u,-0.9%,10µM*
CCCOc1ccc(-c2nnc(-c3ccco3)o2)cc1,12.6µM*,-78.4%,4.2,2.7%,u,10µM*
N[C@H](Cc1ccc(F)cc1)C(=O)O,15.9%,x,-0.1,9.2%,-4.3%,-0.1%
COc1cc2c(C#N)c(N3CCCCC3)nc(N)c2c(N)n1,-5.7%,-16.5%,-15.7,-2.3%,-26.1%,20µM*
O=C1[C@H]2O[C@@H]2[C@@H](O)[C@H]2[C@H]1CCn1c(=O)n(Cc3cc4c(cc3Cl)OCO4)c(=O)n12,8.7%[9.22 µM],x,x,x,1.0%[9.22 µM],0.7%[11.4 µM]
C/C(=C\C(=O)c1ccc(C)cc1)Nc1cccc(O)c1,u,-35.2%,2.8,u,-26.6%,5.01µM*
c1ccc2c(c1)NC1(CCCCCC1)n1c-2nc2ccccc21,x,x,-13.0,x,x,x
CCCCC(=O)Nc1cc(-c2cn3cccnc3n2)ccc1C,1.8%,-9.1%[10.9 µM],x,0.0%,-6.1%,x
CCCCN(CC)C(=O)Nc1ccc2c(c1)N(C)C(=O)c1ccccc1S2,0.2%,-11.1%[10.9 µM],x,u,25.1µM*,x
COc1ccccc1-c1nc(-c2ccncc2)no1,-16.3%,-86.8%,-4.4,3.0%,-27.0%,20µM*
C[C@@H](C(=O)O)c1ccc(N2Cc3ccccc3C2=O)cc1,10µM*,-82.3%[16.8 µM],-1.2[20.6 µM],u,5.01µM*,5.01µM*
O=C1CC(c2ccco2)Sc2nc3ccccc3n21 (stereo unspecified),18.5%,-7.9%,-1.4,9.6%,6.5%,-16.6%
CCOc1ccc(-c2cc3nc(C4CCN(C(=O)OC(C)(C)C)CC4)c(C(=O)Nc4ccc(C)c(F)c4)cn3n2)cc1,-13.7%,-34.3%[10.9 µM],x,u,u,x
COc1cc(C2C(=O)N(C3CCCCC3)CC(=O)N2C2CCCCC2)ccc1OC(C)C (stereo unspecified),9.0%,-13.3%[10.9 µM],x,0.2%,-13.3%,x
SMILES,p53ts 32C tox,Peg3 imprint,IMPase cell inh,IkB sig inh,p53ts 39C kill,Luciferase inh
CC(=O)NC12CC3CC(C1)CC(C(=O)OCC(=O)c1ccc4c(c1)OCCO4)(C3)C2,-14.6%,-11.0%,8.2,u,-15.7%,3.98µM*
COC(=O)CSc1nc(N)c2c3c(sc2n1)CCCC3,x,x,0.7,x,x,12.6µM*
c1ccc(-c2ncc(CSc3nncn3-c3ccccc3)s2)cc1,x,x,1.7,x,x,x
CCc1ccc(S(=O)(=O)c2nnn3c2nc(NC(C)C)c2cc(Cl)ccc23)cc1,-1.0%,-8.1%[10.9 µM],x,-0.6%,-3.6%,x
CCN(CC)CCOC(=O)c1ccc(NC(=O)c2cc3c(s2)-c2ccccc2OC3)cc1,u,-5.6%[10.9 µM],x,u,15.8µM*,x
N#CCCS(=O)(=O)c1nnnn1-c1ccccc1,u,-27.3%,1.6,u,20µM*,-6.9%
O=C(c1cc(C(F)(F)F)cc(C(F)(F)F)c1)N1CCC2(CC1)CCN(c1ccncc1)CC2,-8.5%,x,x,-1.0%[11.4 µM],-26.3%,0.6%[11.4 µM]
Nc1nc(-c2ccc(Br)cc2)cs1,-6.1%,-18.1%,-5.6,0.4%,-13.4%,12.6µM*
COc1ccccc1-c1nc(-c2ccc(Br)cc2)no1,-23.2%,-50.2%,4.7,u,u,12.6µM*
N#Cc1c(-n2ncnc2-c2cccc(Br)c2)sc2c1CCCCC2,2.2%,-11.6%[10.9 µM],-6.9,u,-23.7%,x
Cc1nc(N=Nc2cc(S(=O)(=O)O)ccc2S(=O)(=O)O)c(COP(=O)(O)O)c(C=O)c1O,-2.9%,-2.4%,-5.9,0.3%,-2.8%,-0.4%
CCOc1ccc(NC(=O)CN2CCCN(Cc3cc(C)ccc3C)S2(=O)=O)cc1,-14.2%,-13.0%[10.9 µM],x,u,-8.0%,x
COc1ccc(OC)c([C@H]2Nc3ccccc3NC3=C2C(=O)CC(C)(C)C3)c1Br,x,x,x,-0.1%[11.4 µM],x,-8.2%[11.4 µM]
Cc1[nH]n(-c2ccccc2)c(=O)c1/C=N\NC(=O)C1COc2ccccc2O1 (stereo unspecified),x,x,-3.6,x,14.1µM*,x
Cc1nc(-c2ccc(S(=O)(=O)N3CCN(c4cccc(C(F)(F)F)c4)CC3)cc2)co1,-3.8%,-5.6%[10.9 µM],x,0.1%,-17.3%,x
c1ccc2nc3c(nc2c1)[nH]c1ccccc13,u,-68.4%,-3.0,-3.6%,u,15.8µM*
Cc1cc(NC(=O)c2ccccc2)sc1C,u,-85.7%,-2.4,u,u,12.6µM*
COc1ccc(-c2nc3cc(NC(=O)Cc4ccc(Cl)cc4)ccc3o2)cc1OC,10µM*,-20.6%[10.9 µM],-12.1,u,7.94µM*,x
COc1ccccc1N1CCN(c2ccc(-c3ccccc3)nn2)CC1,3.16µM*,x,8.4,3.98µM*,2µM*,0.631µM*
